Where a name gives a salt, the structure may show the parent alone. ± gives the standard deviation of the averaged measurements.

Experimental findings from the supplement of paper PMC7393113 are described below.

For the experiment, the system named is iBMDM (immortalised mouse bone-marrow-derived macrophages), LPS-stimulated. Description: mitochondrial superoxide (MitoSOX fluorescence) fold increase over unstimulated control; higher = more LPS-induced mitochondrial ROS (less inhibition). The following applies: inhibitor concentration: 500 nM, LPS: 100 ng/ml. The gist of the method:
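Mitochondrial superoxide was expressed as fold induction over untreated macrophages. Immortalised mouse bone-marrow-derived macrophages were pretreated with kinase inhibitors (500 nM) for 30 min, loaded with 1 μM MitoSox for 10 min and stimulated with LPS (100 ng/ml). MitoSox fluorescence (excitation 510 nm, emission 580 nm) was read hourly over 4 h, and the three replicates were averaged.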

In the case of `CN1CCN(c2cccc(Nc3nc4c(-c5ccc(S(C)(=O)=O)cc5)cccn4n3)c2)CC1`, the mitochondrial superoxide reads like this: (time after LPS: 1 h) 1.28 ± 0.037; (time after LPS: 2 h) 1.45 ± 0.058; (time after LPS: 4 h) 1.65 ± 0.051.
In the case of `CNC(=O)c1cc(Oc2ccc(NC(=O)Nc3ccc(Cl)c(C(F)(F)F)c3)c(F)c2)ccn1` [Regorafenib (BAY 73-4506)], the mitochondrial superoxide was determined as 1.5 ± 0.04 (time after LPS: 1 h), 1.68 ± 0.057 (time after LPS: 2 h) and 1.71 ± 0.062 (time after LPS: 4 h).
For `CC(C)N(CCC(=O)c1ccc2ccccc2c1)Cc1ccccc1`, in that order: 1.31 ± 0.017, 1.44 ± 0.11 and 1.69 ± 0.02.
For `C[S+]([O-])c1ccc(-c2nc(-c3ccc(F)cc3)c(-c3ccncc3)[nH]2)cc1` (stereo not drawn), the mitochondrial superoxide is, setting by setting: (time after LPS: 1 h) 1.39 ± 0.14; (time after LPS: 2 h) 1.5 ± 0.16; (time after LPS: 4 h) 1.6 ± 0.18.
Turning to `Cn1cc(-c2[nH]c3cc(NC(=O)[C@H](N)C4CCCCC4)cc4c3c2C=NNC4=O)cn1`, the mitochondrial superoxide is 1.15 ± 0.062 (time after LPS: 1 h), 1.15 ± 0.043 (time after LPS: 2 h) and 1.27 ± 0.029 (time after LPS: 4 h).
For `CN(C)C1CCN(C(=O)c2ccc(NC(=O)Nc3ccc(-c4nc(N5CCOCC5)nc(N5CCOCC5)n4)cc3)cc2)CC1`, in that order: 1.1 ± 0.061, 1.29 ± 0.014 and 1.58 ± 0.095.
In turn, `CN1CC[C@H](c2c(O)cc(O)c3c(=O)cc(-c4ccccc4Cl)oc23)[C@H](O)C1` [Flavopiridol HCl] registered a mitochondrial superoxide (time after LPS: 1 h) of 1.31 ± 0.077, a mitochondrial superoxide (time after LPS: 2 h) of 1.48 ± 0.088 and a mitochondrial superoxide (time after LPS: 4 h) of 1.71 ± 0.06.
Regarding `CCS(=O)(=O)Nc1ccc2[nH]c(O)c(C(=Nc3ccc(CN4CCCCC4)cc3)c3ccccc3)c2c1` [Hesperadin], the mitochondrial superoxide reads like this: (time after LPS: 1 h) 1.1 ± 0.02; (time after LPS: 2 h) 1.13 ± 0.031; (time after LPS: 4 h) 1.28 ± 0.046.
For `CCS(=O)(=O)c1cccc(-c2cc(C(=O)NC3CCN(C)CC3)c(C)c3[nH]c4ncc(C)cc4c23)c1`, in that order: 1.31 ± 0.05, 1.48 ± 0.079 and 1.64 ± 0.098.
For `Cc1cc2c(F)c(Oc3ncnn4cc(OC[C@@H](C)O)c(C)c34)ccc2[nH]1`, in that order: 1.337 ± 0.0099, 1.44 ± 0.11 and 1.53 ± 0.14.
For `CC[C@@H]1C(=O)N(C)c2cnc(Nc3ccc(C(=O)NC4CCN(C)CC4)cc3OC)nc2N1C1CCCC1`, in that order: 1.14 ± 0.063, 1.19 ± 0.038 and 1.39 ± 0.028.
Compound `NC(=O)c1ncn([C@@H]2O[C@H](CO)[C@@H](O)[C@H]2O)c1N` [Acadesine] registered a mitochondrial superoxide (time after LPS: 1 h) of 1.108 ± 0.0017, a mitochondrial superoxide (time after LPS: 2 h) of 1.2 ± 0.043 and a mitochondrial superoxide (time after LPS: 4 h) of 1.36 ± 0.027.
For `O=c1sn(-c2cccc3ccccc23)c(=O)n1Cc1ccccc1` [Tideglusib], in that order: 1.14 ± 0.068, 1.17 ± 0.049 and 1.29 ± 0.062.
For `CNC(=O)c1cc(Oc2ccc(NC(=O)Nc3ccc(Cl)c(C(F)(F)F)c3)cc2)ccn1` [Sorafenib], in that order: 1.48 ± 0.09, 1.45 ± 0.032 and 1.66 ± 0.029.
`CCc1ccc(/C=C2/SC(=S)NC2=O)cc1`: the mitochondrial superoxide was found to be 1.137 ± 0.0067 (time after LPS: 1 h), 1.22 ± 0.042 (time after LPS: 2 h) and 1.36 ± 0.0082 (time after LPS: 4 h).
For `COc1ccc(COc2cc3oc(=O)c4cc(C(C)O)ccc4c3cc2OC)cc1` (stereo not drawn) [Palomid 529 (P529)], in that order: 1.1 ± 0.049, 1.25 ± 0.08 and 1.41 ± 0.05.
For `Nc1nc(Nc2ccc(S(N)(=O)=O)cc2)nn1C(=O)c1c(F)cccc1F`, in that order: 1.15 ± 0.04, 1.13 ± 0.027 and 1.11 ± 0.021.
With `O=C(NOCC1CC1)c1ccc(F)c(F)c1Nc1ccc(I)cc1Cl`, the mitochondrial superoxide came to 1.57 ± 0.11 (time after LPS: 1 h), 1.59 ± 0.071 (time after LPS: 2 h) and 1.9 ± 0.1 (time after LPS: 4 h).
For `CNC(=O)c1ccc(C)c(-n2c(C)cc(OCc3ccc(F)cc3F)c(Br)c2=O)c1`, in that order: 1.33 ± 0.056, 1.48 ± 0.059 and 1.6 ± 0.016.
For `CCc1cc(Nc2nccc(-c3c(-c4ccc(OC)c(C(=O)Nc5c(F)cccc5F)c4)nc4ccccn34)n2)c(OC)cc1N1CCC(N2CCN(S(C)(=O)=O)CC2)CC1`, in that order: 1.3 ± 0.016, 1.4 ± 0.079 and 1.5 ± 0.03.
For `NC1(C(=O)N[C@@H](CCO)c2ccc(Cl)cc2)CCN(c2ncnc3[nH]ccc23)CC1`, in that order: 1.38 ± 0.024, 1.54 ± 0.046 and 1.61 ± 0.029.
